Results reported in PubChem BioAssay (NCATS).
Inconclusive results are not listed. Calls of active or inactive are those of the source. Unless noted, calls follow the shape of the dose curve; as a rule, active = well fitted curve in the direction sought with a large enough effect; inconclusive = small, poorly fitted or top-dose-only effect, or another doubt; inactive = no such curve, though single readings can be large; an effect the other way counts as inactive or inconclusive.

Assays:
[1] = biological target: Glucocorticoid receptor (Homo sapiens) (UniProt P04150); assay: GR-GFP Redistribution (AID 450;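 active = compounds whose dose series gives a full or clear partial fitted curve of increased nuclear translocation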; also: potency is read from the fitted curve at half-maximal effect)
Sequence of Glucocorticoid receptor (Homo sapiens) (P04150 whole entry, looked up, the tested form may be a part): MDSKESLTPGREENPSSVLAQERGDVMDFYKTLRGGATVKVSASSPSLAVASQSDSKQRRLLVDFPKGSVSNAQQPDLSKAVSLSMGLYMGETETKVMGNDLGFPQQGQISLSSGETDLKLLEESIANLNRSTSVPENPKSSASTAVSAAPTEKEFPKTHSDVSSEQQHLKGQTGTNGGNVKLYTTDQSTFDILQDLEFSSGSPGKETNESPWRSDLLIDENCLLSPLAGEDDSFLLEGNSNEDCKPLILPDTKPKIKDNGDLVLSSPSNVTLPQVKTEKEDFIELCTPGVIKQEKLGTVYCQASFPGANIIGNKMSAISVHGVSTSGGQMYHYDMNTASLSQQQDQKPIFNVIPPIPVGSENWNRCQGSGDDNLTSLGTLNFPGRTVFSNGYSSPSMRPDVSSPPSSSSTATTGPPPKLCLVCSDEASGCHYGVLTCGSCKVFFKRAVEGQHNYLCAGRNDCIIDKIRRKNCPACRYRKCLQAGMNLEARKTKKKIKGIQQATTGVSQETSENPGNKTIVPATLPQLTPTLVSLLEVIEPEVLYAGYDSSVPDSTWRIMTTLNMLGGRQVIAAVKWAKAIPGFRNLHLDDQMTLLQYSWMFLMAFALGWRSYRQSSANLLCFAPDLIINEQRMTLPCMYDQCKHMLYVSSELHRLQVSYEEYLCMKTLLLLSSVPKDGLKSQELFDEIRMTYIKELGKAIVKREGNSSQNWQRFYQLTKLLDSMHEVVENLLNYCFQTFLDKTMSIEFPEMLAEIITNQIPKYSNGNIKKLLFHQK

[2] = biological target: Glucocorticoid receptor (Homo sapiens) (UniProt P04150); assay: GR-EFC Redistribution (AID 451; calls by dose curve; also: potency is read from the fitted curve at half-maximal effect); conditions: CHO-K1 GR-EFC translocation, beta-gal luminescence, 2 h
Summary of the method: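 CHO-K1 cells expressing nuclear EA and GR-ED fragments of b-gal; compounds titrated up to 46 uM final, 2 h at 37 C. GR nuclear translocation read as complemented b-gal luminescence after 1 h RT detection.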

[3] = biological target: Mitogen-activated protein kinase 10 (Mus musculus) (UniProt Q61831); assay: JNK3 AlphaScreen Assay (AID 530; active = well fitted curve in either direction with a large enough effect, not every such curve was filed as active;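 also: kinase came from lysate of stimulated human HepG2 cells; signal reports phosphorylation of biotinylated GST-cJun 1-79 at Ser73 with 10 µM ATP; series mostly up to about 57 µM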)
Summary of the method: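 Activity was read by AlphaScreen after JNK3-containing HepG2 lysate (cytokine pre-activated) phosphorylated biotinylated GST-cJun with 10 uM ATP at room temperature. Phospho-Ser73 cJun antibody with Protein-A acceptor beads provided detection.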

[4] = biological target: 3',5'-cyclic-AMP phosphodiesterase 4B (Homo sapiens) (UniProt Q07343); assay: qHTS Assay for Inhibitors of PDE-IV (AID 607; active = well fitted activation curve with a large enough effect in the main read-out, with a control signal flat, not every such curve was filed as active)
Sequence of 3',5'-cyclic-AMP phosphodiesterase 4B (Homo sapiens) (Q07343 whole entry, looked up): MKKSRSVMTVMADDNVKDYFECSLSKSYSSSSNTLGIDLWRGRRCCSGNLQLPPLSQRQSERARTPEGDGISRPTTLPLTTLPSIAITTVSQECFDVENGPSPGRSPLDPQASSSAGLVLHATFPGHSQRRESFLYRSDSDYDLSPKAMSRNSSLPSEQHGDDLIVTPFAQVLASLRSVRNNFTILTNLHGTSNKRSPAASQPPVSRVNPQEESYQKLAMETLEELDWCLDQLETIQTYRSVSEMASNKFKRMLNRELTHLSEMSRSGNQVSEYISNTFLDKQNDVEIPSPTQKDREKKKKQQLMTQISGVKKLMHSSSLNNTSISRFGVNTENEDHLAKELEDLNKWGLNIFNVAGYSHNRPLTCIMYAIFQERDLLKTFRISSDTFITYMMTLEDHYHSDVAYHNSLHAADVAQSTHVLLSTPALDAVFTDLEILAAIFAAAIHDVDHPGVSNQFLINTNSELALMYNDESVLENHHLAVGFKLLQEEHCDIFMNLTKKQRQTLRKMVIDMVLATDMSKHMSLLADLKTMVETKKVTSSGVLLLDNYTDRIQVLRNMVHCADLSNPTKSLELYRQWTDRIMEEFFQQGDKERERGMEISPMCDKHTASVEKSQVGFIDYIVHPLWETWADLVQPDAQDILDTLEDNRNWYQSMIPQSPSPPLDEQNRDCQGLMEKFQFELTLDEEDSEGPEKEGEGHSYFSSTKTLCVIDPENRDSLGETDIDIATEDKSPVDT
Summary of the method: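 The readout is membrane depolarisation from a cAMP-sensing CNG channel, detected with a potential dye at ex 535/em 590. Cells were HEK293-derived (endogenous PDE-IV) at 1000 cells/well, titrated up to 22.9 uM final.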

[5] = biological target: Cytochrome P450 2C9 (Homo sapiens) (UniProt P11712); assay: qHTS Assay for Inhibitors and Substrates of Cytochrome P450 2C9 (AID 883); also: nearly all actives have a fitted effect of over 60% in size; also: potency is read from the fitted curve at half-maximal effect
Sequence of Cytochrome P450 2C9 (Homo sapiens) (P11712 whole entry, looked up): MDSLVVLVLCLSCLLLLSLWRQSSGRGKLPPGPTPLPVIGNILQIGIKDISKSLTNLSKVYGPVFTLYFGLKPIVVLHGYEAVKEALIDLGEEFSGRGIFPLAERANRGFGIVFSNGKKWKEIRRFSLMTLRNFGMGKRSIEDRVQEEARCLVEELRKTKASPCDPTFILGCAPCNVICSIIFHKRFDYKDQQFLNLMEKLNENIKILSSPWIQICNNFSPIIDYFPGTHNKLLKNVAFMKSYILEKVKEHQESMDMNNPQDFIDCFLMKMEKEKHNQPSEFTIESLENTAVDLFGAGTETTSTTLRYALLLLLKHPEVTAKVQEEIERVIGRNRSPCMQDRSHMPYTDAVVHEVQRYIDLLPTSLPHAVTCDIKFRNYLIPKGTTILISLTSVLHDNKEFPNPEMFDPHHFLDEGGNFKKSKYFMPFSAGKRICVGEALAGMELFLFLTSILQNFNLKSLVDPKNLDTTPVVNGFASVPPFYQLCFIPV
Summary of the method: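 Human CYP2C9 (10nM) with Luciferin-H at 100uM (its KM) in 25mM KPO4; compound preincubated 10 min at 37C, then NADPH regeneration for 60 min at 37C. Luciferin read by luminescence after detection reagent; normalized to 57uM sulphaphenazole as full inhibition.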

[6] = biological target: Cytochrome P450 2D6 (Homo sapiens) (UniProt P10635); assay: qHTS Assay for Inhibitors and Substrates of Cytochrome P450 2D6 (AID 891);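 also: luciferin methyl ether substrate demethylated by CYP2D6 with NADPH regeneration; nearly all actives have a fitted effect of over 60% in size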
Sequence of Cytochrome P450 2D6 (Homo sapiens) (P10635 whole entry, looked up): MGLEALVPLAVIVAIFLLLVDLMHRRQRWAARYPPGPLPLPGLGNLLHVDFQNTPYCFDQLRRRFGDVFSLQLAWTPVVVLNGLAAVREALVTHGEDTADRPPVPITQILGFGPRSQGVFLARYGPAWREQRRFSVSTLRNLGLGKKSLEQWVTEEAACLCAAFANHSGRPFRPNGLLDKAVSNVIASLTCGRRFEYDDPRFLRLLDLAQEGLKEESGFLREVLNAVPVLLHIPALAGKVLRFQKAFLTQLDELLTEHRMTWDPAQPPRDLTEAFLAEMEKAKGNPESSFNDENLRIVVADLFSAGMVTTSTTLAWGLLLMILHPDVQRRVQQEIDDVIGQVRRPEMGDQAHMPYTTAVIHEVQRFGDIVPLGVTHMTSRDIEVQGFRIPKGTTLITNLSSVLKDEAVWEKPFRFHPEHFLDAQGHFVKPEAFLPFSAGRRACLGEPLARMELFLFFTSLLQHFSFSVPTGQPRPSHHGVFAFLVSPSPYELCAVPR
Summary of the method: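 Luminescent read-out of luciferin formed by 5 nM human CYP2D6 demethylating 30 uM Luciferin-ME EGE (Km level) over 60 min at room temperature after NADPH regeneration addition. Data normalized to full inhibition by 1.43 uM quinidine.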

[7] = biological target: Cytochrome P450 2C19 (Homo sapiens) (UniProt P33261); assay: qHTS Assay for Inhibitors and Substrates of Cytochrome P450 2C19 (AID 899); also: nearly all actives have a fitted effect of over 60% in size; also: potency is read from the fitted curve at half-maximal effect
Sequence of Cytochrome P450 2C19 (Homo sapiens) (P33261 whole entry, looked up): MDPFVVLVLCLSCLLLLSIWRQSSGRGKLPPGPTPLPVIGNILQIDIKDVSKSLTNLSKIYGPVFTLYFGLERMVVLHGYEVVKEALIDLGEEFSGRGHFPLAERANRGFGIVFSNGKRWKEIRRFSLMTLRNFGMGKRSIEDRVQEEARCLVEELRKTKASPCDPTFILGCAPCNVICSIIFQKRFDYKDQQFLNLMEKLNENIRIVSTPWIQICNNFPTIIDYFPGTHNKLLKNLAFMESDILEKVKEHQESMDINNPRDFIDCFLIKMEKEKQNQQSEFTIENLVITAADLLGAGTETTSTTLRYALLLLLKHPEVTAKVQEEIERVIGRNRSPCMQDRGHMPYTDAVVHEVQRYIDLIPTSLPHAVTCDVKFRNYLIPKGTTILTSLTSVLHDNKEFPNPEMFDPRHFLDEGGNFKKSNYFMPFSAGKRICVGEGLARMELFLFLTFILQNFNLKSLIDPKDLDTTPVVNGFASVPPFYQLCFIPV
Summary of the method: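 5 nM human CYP2C19 with 10uM Luciferin-H EGE (at KM) in 50mM KPO4, compound preincubated 10 min at 37C, then NADPH regeneration for 60 min at 37C. Luciferin read by luminescence after detection reagent; normalized to 57uM ketoconazole as full inhibition.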

[8] = biological target: Ubiquitin carboxyl-terminal hydrolase 1 (Homo sapiens) (UniProt O94782); assay: Inhibitors of USP1/UAF1: Pilot qHTS (AID 504865); also: potency is read from the fitted curve at half-maximal effect; nearly all actives have a fitted effect of over 35% in size
Sequence of Ubiquitin carboxyl-terminal hydrolase 1 (Homo sapiens) (O94782 whole entry, looked up): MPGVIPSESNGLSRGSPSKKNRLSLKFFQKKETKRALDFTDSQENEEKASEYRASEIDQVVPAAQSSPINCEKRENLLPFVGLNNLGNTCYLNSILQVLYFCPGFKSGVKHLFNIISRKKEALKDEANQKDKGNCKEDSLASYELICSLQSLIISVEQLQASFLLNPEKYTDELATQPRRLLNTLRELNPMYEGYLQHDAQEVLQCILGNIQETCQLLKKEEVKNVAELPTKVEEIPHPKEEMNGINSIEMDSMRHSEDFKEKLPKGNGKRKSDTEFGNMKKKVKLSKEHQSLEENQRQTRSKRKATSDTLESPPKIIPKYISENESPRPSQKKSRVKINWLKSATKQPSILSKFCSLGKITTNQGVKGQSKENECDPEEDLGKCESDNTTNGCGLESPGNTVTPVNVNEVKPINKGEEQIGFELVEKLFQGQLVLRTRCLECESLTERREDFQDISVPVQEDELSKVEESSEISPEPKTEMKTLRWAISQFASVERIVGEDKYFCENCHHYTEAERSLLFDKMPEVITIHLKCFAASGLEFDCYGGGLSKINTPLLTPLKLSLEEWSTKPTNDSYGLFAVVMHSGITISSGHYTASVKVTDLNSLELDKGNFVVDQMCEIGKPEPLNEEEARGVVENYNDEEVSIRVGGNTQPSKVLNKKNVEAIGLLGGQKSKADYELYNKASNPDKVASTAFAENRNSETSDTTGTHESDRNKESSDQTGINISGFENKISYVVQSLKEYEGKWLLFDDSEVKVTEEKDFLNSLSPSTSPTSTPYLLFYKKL
Summary of the method: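 USP1/UAF1 complex (1nM) preincubated with compound 15 min at room temperature, then Ub-Rho substrate (150nM final) added. Fluorescence read kinetically at 480/540 nm, 6 reads every 60 seconds. Buffer: 50mM HEPES pH 7.8, 0.5mM EDTA, 0.1 mg/ml BSA, 1mM TCEP, 0.01% Tween-20.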

Measured: Potency

CC(C)C1=CC2=CC[C@H]3[C@@](C)(CCC[C@]3(C)C(=O)O)[C@@H]2CC1
active: [5] 12.6 µM | [7] 25.1 µM
inactive: [1] > 46 µM | [2] > 46 µM | [3] | [4] | [6]

C=C[C@@](C)(O)CC[C@H]1[C@]2(C)CCCC(C)(C)[C@H]2CC[C@]1(C)O
inactive: [1] > 46 µM | [2] > 46 µM | [3] | [6]
active: [7] 2 µM

COc1ccc(-c2coc3ccc(O[C@@H]4O[C@@H](COC(C)=O)[C@@H](OC(C)=O)[C@@H](OC(C)=O)[C@H]4OC(C)=O)c(OC(C)=O)c3c2=O)cc1
inactive: [1] > 46 µM | [2] > 46 µM | [5] | [6] | [7]

Cc1c(C(=O)O)c(O)cc2c1C(=O)c1c(O)c([C@@H]3O[C@H](CO)[C@@H](O)[C@H](O)[C@@H]3O)c(O)c(O)c1C2=O
inactive: [1] > 46 µM | [2] > 46 µM | [3] | [5] | [6] | [7]

CCCC[C@H](CC)CN=C(N)NC(N)=NCCCCCCN=C(N)NC(N)=NC[C@@H](CC)CCCC
active: [8] 28.2 µM
inactive: [1] > 20.6 µM | [2] > 20.6 µM | [3] | [4]
